# Hit rate of the full screen: of about 220,000 compounds, about 910 (0.41%) were called active. The sample as a whole holds a higher share of actives than the screen did. Results with a measured potency or affinity are listed apart. Values without a mark were called inactive.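 How the source made its calls: active means primary inhibition above the hit cutoff, then over 50% inhibition at one or more dose response concentrations (cut at about 23% in these data, passing the limit was not always enough); inconclusive means conflicting primary data, or primary hits not chosen for dose response; inactive means low primary inhibition, or under 50% at every dose.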
# Molecular target: Aminopeptidase N (Plasmodium falciparum (isolate 3D7)) (UniProt O96935)
# Sequence (O96935 whole entry, looked up): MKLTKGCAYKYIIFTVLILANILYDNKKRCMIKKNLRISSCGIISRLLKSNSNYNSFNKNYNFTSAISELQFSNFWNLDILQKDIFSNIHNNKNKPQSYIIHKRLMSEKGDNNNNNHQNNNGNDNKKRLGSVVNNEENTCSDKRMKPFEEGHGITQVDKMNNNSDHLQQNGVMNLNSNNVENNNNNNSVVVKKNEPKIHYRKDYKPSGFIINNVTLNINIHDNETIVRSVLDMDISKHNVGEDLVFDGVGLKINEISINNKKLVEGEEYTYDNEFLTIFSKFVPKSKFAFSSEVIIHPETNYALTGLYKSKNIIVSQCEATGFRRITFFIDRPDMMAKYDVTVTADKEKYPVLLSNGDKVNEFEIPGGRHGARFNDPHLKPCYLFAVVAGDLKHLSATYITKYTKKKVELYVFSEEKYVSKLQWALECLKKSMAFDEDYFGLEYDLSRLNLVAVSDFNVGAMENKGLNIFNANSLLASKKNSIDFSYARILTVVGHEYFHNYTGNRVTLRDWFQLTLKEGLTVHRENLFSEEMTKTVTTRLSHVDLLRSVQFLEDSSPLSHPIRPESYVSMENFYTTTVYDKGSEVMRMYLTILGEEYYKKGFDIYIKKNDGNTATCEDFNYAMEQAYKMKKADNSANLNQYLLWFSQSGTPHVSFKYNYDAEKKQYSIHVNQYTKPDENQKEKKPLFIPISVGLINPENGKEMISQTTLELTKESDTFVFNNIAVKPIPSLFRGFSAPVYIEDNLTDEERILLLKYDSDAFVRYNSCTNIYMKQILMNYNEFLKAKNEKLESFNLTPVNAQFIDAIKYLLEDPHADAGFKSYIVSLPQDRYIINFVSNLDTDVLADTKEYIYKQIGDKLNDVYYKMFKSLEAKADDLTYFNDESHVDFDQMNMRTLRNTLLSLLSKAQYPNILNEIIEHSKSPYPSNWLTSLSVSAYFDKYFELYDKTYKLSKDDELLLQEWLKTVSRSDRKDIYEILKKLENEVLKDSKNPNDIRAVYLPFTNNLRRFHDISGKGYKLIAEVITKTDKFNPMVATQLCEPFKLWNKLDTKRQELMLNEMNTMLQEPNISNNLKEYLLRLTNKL
# Experiment: P. falciparum M1AAP inhibitors, biochemical, fluorogenic H-Leu-NHMec substrate, 1536-well (AID 1445);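 further: plate controls were DMSO full reaction for no effect and no enzyme background for full effect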
# Conditions: recombinant M1AAP, H-Leu-NHMec fluorogenic kinetic assay
# [1] = at 30 µM, hits give high values unless noted
structure (smiles),measurement,setting,value
CC1=C(CCN2CCN(C(C)C)C(CCO)C2)C(C)(C)CCC1 (configuration not stated),inhibition,[1],2.23%
CCn1c(Cn2nnc(-c3ccccc3)n2)nnc1SCC(=O)Nc1cccc(C(C)=O)c1,inhibition,[1],0.07%
COc1ccc(/C=N/NC(=O)c2cc(Br)ccc2O)cc1Cn1cc(Cl)cn1,inhibition,[1],0.18%
O=c1[nH][nH]c(-c2ccccc2)c1C=Nc1ccc(C(F)(F)F)cc1,inhibition,[1],2.58%
CC1=C(C#N)c2nc(N)c(C#N)c(C)c2/C1=C\c1ccc(OCC(=O)O)c(Cl)c1,inhibition,[1],11.5%
CC1=C(C#N)c2nc(N)c(C#N)c(C)c2/C1=C\c1ccc(C)cc1,inhibition,[1],6.97%
COC(=O)c1ccc(/C=C/c2ccc3cccc(OC)c3n2)cc1,inhibition,[1],20.2%
CSc1ccc(/C=C/c2ccc3cccc(O)c3n2)cc1,inhibition,[1],8.1%
O=C(COc1ccc(F)cc1)N(c1ccccn1)C1CCCCC1,inhibition,[1],2.11%
COc1ccc(N2C(=O)C3CCCN3C2c2cccc(OC)c2OC)cc1 (configuration not stated),inhibition,[1],3.05%
CCN(CC)CC(O)Cn1c(-c2ccccc2Cl)nc2ccccc21 (configuration not stated),inhibition,[1],3.4%
Cc1ccc(CN2CCN(/N=C/c3ccc(C(F)(F)F)cc3)CC2)cc1,inhibition,[1],5.42%
C#CCCOC(=O)N1C2=NC(C(=O)OC)=C(C(=O)OC)[C@@H]3N(C)c4ccccc4[C@]23C[C@H]1C(=O)OC,inhibition,[1],3.66%
C#CCCOC(=O)N1C2=NC(C(=O)OC)=C(C(=O)OC)[C@@H]3N(Cc4ccccc4)c4ccccc4[C@]23C[C@H]1C(=O)OC,inhibition,[1],8.52%
COC(C[C@H](O)CC(=O)[C@H](C)OCc1ccccc1)OC,inhibition,[1],1.19%
COC(=O)c1sc2nc(-c3ccccc3)c3c(c2c1N)CCCC3,inhibition,[1],0.85%
COc1ccc(CN(C)C(=S)Nc2ccc(OC(F)F)cc2)cc1,inhibition,[1],-1.27%
O=C1CCCc2nc3nc4ccccc4n3cc21,inhibition,[1],-2.88%
CCOc1ccc2c(c1)c1nnc(SCC(=O)N3CCC(C)CC3)nc1n2C,inhibition,[1],7.57%
CCOC(=O)CSc1nc2c(sc(=S)n2-c2ccccc2)c(=O)[nH]1,inhibition,[1],7.91%
CCOc1ccc(-n2c(=S)sc3c(=O)[nH]c(SCC(=O)NCC4CCCO4)nc32)cc1 (configuration not stated),inhibition,[1],18.3%
CCN(CC)C(=O)CSc1nc2c(sc(=S)n2-c2ccccc2)c(=O)[nH]1,inhibition,[1],5.01%
CCOC(=O)CSc1nc2c(sc(=S)n2-c2ccc(OCC)cc2)c(=O)[nH]1,inhibition,[1],13.9%
CC1CCN(C(=O)CSc2nc(N)cc(N)n2)CC1,inhibition,[1],-2.52%
CCOC(=O)CC(=O)CSc1nc2c(sc(=S)n2-c2ccccc2)c(=O)[nH]1,inhibition,[1],21.4%
CCOc1ccc(-n2c(=S)sc3c(=O)[nH]c(SCC(=O)NCc4ccco4)nc32)cc1,inhibition,"at 30 µM, hits give high values",29.8% (active)
same,inhibition,at 100 µM (top of the series),46.1%
CCOc1ccc(-n2c(=S)sc3c(=O)[nH]c(SCC(=O)NC(C)CC)nc32)cc1 (configuration not stated),inhibition,[1],11.5%
CCCc1ccc(OCC(=O)NNC(=O)c2cccnc2)cc1,inhibition,[1],-2.33%
Cc1cc(C(F)(F)F)nc(Nc2nc(C)c3ccccc3n2)n1,inhibition,[1],10.9%
COc1cc2ccc(=O)oc2cc1OCC(O)C(C)(C)O (configuration not stated),inhibition,[1],14.1%
COc1cccc(/C=N/Nc2nc3ccccc3n3cnnc23)c1,inhibition,[1],0.89%
CCOC(=O)c1cc(-c2ccccc2)n(CCC(=O)N2CCN(c3ccc(OC)cc3)CC2)c1C,inhibition,[1],5.67%
Cc1cc(C)n(/N=C/c2c[nH]c3ccccc23)c(=O)c1C#N,inhibition,[1],5.27%
CCc1ccc(NC(=O)CSc2nc3ccsc3c(=O)n2CCCCCC(=O)O)cc1,inhibition,[1],-11.3%
COc1cc(NC(C)=O)ccc1-c1cc2ccccc2oc1=O,inhibition,[1],4%
COc1ccc(NC(=O)C2CCC(=O)N2)cc1 (configuration not stated),inhibition,[1],3.48%
COc1ccc(C(C(=O)NC(C)(C)C)N(C(=O)CNC(=O)c2cccs2)c2ccc(C)cc2)cc1OC (configuration not stated),inhibition,[1],-2.96%
O=C(COC(=O)c1ccc(Cl)nc1)Nc1ccc(S(=O)(=O)N2CCCC2)cc1,inhibition,[1],9.72%
Nc1ccc(C23CC4CC(CC(C4)C2)C3)cc1,inhibition,[1],1.15%
CC(=O)c1cnc2c(-c3ccc(Cl)cc3)cnn2c1C,inhibition,[1],-0.05%
CCOC(=O)c1cnc2c(-c3ccc(Cl)cc3)cnn2c1C,inhibition,[1],-12.2%
CC(C)(C)C(=O)NC(=S)Nc1ccc(F)cc1,inhibition,[1],4.15%
O=c1cc(-c2ccc(F)cc2F)[nH]c2ccccc12,inhibition,[1],-3.62%
O=c1cc(CSc2ccc(S(=O)(=O)N3CCCCC3)cn2)nc2sccn12,inhibition,[1],24.1% (active)
CC(C)NC(=O)CSc1nnc(COc2ccccc2Cl)o1,inhibition,[1],8.56%
O=c1cc(CSc2nc3cc(Cl)ccc3o2)nc2sccn12,inhibition,[1],4.21%
O=c1cc(CSc2nnc(COc3ccccc3Cl)o2)nc2sccn12,inhibition,[1],25.3% (active)
O=c1cc(CN2CCN(S(=O)(=O)c3ccc4ccccc4c3)CC2)nc2sccn12,inhibition,[1],-6.82%
O=c1cc(CN2CCN(S(=O)(=O)c3ccccc3)CC2)nc2sccn12,inhibition,[1],-0.76%
CN(C)CCCNS(=O)(=O)c1cc(Cl)c(Cl)cc1Cl,inhibition,[1],0.71%
C#CCOC(=O)Nc1ccc(OCC(F)(F)F)nc1,inhibition,[1],-3.37%
O=C(O)Cc1cc(C(=O)Nc2ccc(Br)cc2)sc1-c1ccccc1,inhibition,[1],8.41%
COc1ccc([N+](=O)[O-])cc1NC(=O)C(C)OC(=O)c1cccnc1 (configuration not stated),inhibition,[1],-3.23%
CC(C)[C@H](NC(=O)c1ccc(Cl)c([N+](=O)[O-])c1)C(=O)NCc1ccc(F)cc1,inhibition,[1],3.78%
Cc1cc(NC(=O)c2ccco2)ncc1NC(=O)CCc1ccccc1,inhibition,[1],29.7% (active)
Cc1cc(NC(=O)c2ccco2)ncc1NC(=O)Cc1ccccc1,inhibition,[1],0.67%
Cc1cc(NC(=O)c2ccccc2)ncc1NC(=O)c1ccco1,inhibition,[1],5.34%
CC1CCCC(NC(=O)CCn2c(=S)oc3ccccc32)C1C (configuration not stated),inhibition,[1],3.48%
Cc1ccc(-n2c(-c3nn(C)c(C)c3Cl)n[nH]c2=S)cc1,inhibition,[1],1.9%
CNC(=O)C1CC(=O)N(Cc2ccc3c(c2)OCO3)C(=Nc2ccc(F)cc2)S1 (configuration not stated),inhibition,[1],-5.29%
CCNC(=O)C1CC(=O)N(Cc2ccc3c(c2)OCO3)C(=Nc2ccc(OCC)cc2)S1 (configuration not stated),inhibition,[1],-1.35%
CCNC(=O)C1CC(=O)N(Cc2ccc3c(c2)OCO3)C(=Nc2ccc(F)cc2)S1 (configuration not stated),inhibition,[1],27% (active)
COc1ccc(NC(=S)N2CCN(c3ncccn3)CC2)cc1,inhibition,[1],4.34%
CC1=CC(c2ccccc2)n2nnnc2N1 (configuration not stated),inhibition,[1],-5.78%
c1ccc(N2CCN(c3nc4ccccc4n4cnnc34)CC2)cc1,inhibition,[1],14.5%
c1cnc(N2CCN(c3nc4ccccc4n4cnnc34)CC2)nc1,inhibition,[1],24.4% (active)
c1ccc2c(c1)nc(N1CCOCC1)c1nncn12,inhibition,[1],4.1%
Cc1cc(C)n(Cc2nc3ccccc3n2C)n1,inhibition,[1],-3.79%
CC(C)(C)[C@H]1C=C(C(=O)NC2CC2)O[C@@H](OCc2ccc(CO)cc2)C1,inhibition,[1],1.09%
O=C(NCC1CCCO1)c1sc(=S)n2c1[nH]c(=O)c1ccc(C(=O)N3CCCCC3)cc12 (configuration not stated),inhibition,[1],20.2%
O=C(NCc1ccccc1)c1sc(=S)n2c1[nH]c(=O)c1ccccc12,inhibition,[1],18.5%
CCCCCNC(=O)c1ccc2c(=O)n(CC3CCCO3)c(=S)[nH]c2c1 (configuration not stated),inhibition,[1],5.58%
NC(=O)c1sc(=S)n2c1[nH]c(=O)c1sccc12,inhibition,[1],17.2%
CC(=O)NNC(=O)c1sc(=S)n(C)c1C,inhibition,[1],0.62%
Cc1ccc(CNC(=O)c2ccc3c(=O)[nH]c4c(C(=O)NCC5CCCO5)sc(=S)n4c3c2)cc1 (configuration not stated),inhibition,[1],23%
CCCCCNC(=O)c1ccc2c(=O)n(CC3CCCO3)c(=O)[nH]c2c1 (configuration not stated),inhibition,[1],4.6%
O=C(NC1CCCCC1)c1sc(=S)n2c1[nH]c(=O)c1ccccc12,inhibition,[1],0.76%
CCOC(=O)CC1C(=O)NCCN1S(=O)(=O)c1ccc(OC)cc1 (configuration not stated),inhibition,[1],-8.28%
CC1(C)CC(=O)c2cc(OCC(=O)NCCN3CCCc4ccccc43)ccc2O1,inhibition,[1],6.69%
O=C(O)c1ccc(-c2nc(-c3ccccc3)c(-c3ccccc3)[nH]2)cc1,inhibition,[1],23.1%
O=c1c(-c2nc3ccccc3s2)cccn1Cc1ccccc1,inhibition,[1],25.6% (active)
O=C(N/N=C/c1cccc(O)c1)c1ccc(NC(=O)c2cccc([N+](=O)[O-])c2)cc1,inhibition,[1],3.44%
CCCc1c(C(=O)NNc2cc(C(F)(F)F)ccc2Cl)cnn1-c1ccccc1,inhibition,[1],-1.62%
Cc1nc2c(C)cccn2c1/C(O)=C1\C(=O)C(=O)N(CCN(C)C)C1c1ccccc1 (configuration not stated),inhibition,[1],-2.63%
O=C1Nc2ccccc2N(O)N1c1ccc(S(=O)(=O)Nc2ccccn2)cc1,inhibition,[1],5.82%
CCOc1ccc(/C=C2\SC(=S)N(Nc3ccccc3)C2=O)cc1OC,inhibition,[1],1.22%
NC(=O)c1ccccc1N/C=C1\CCCCC1=O,inhibition,[1],10.2%
Nc1c(C(=O)N2CCOCC2)sc(=S)n1-c1ccccc1,inhibition,[1],24.9% (active)
COc1ccc(C2=NN(C(=O)CCC(=O)O)C(c3cccs3)C2)cc1 (configuration not stated),inhibition,[1],6.04%
CCOC(=O)CSCC(=O)Nc1nnc(-c2cccc([N+](=O)[O-])c2)s1,inhibition,[1],2.17%
CCC/C(O)=C1\C(=O)CCCC1=NCCc1ccc(OCC)c(OCC)c1,inhibition,[1],5.18%
CCOCCCNc1nc2c(C)cccn2c(=O)c1/C=C1\SC(=S)N(CC(C)C)C1=O,inhibition,[1],-0.56%
CCOP(=O)(OCC)c1nc(Cc2ccccc2)oc1NCc1ccccc1,inhibition,[1],1.14%
Cc1cccc(N(CC(=O)NC2CCCC2)C(=O)CS(=O)CC(=O)Nc2ccc3c(c2)OCO3)c1C (configuration not stated),inhibition,[1],6.68%
OCCN1CCN(CCOc2ccccc2-c2ccccc2)CC1,inhibition,[1],-1.14%
CC(C)(C)N/C=C(\C#N)S(=O)(=O)c1ccc(Br)cc1,inhibition,[1],-2.81%

# Source: PubChem BioAssay AID1445 (SRMLSC, 2008)
